# Results from PubChem BioAssay (NCI).
# This is part of a sample that, as a whole, favours compounds with a hit. Of some 83,000 tested, about 20% had one in any assay.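 Growth was measured after 48 h exposure to one concentration of compound in 96-well plates. Values under 10 count as active.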 Unmarked numbers belong to inactive results. Active and inactive are the calls of the source.
# Assays:
# Assay in all cases: NCI-60 one-dose screen, 48 h (100 = growth as untreated, 0 = no growth, -100 = all killed)
# Settings in all cases: 10 µM
# DU-145 prostate = system: DU-145 prostate
# K-562 leukemia = system: K-562 leukemia
# MALME-3M melanoma = system: MALME-3M melanoma
# MDA-MB-231 breast = system: MDA-MB-231 breast
# RXF 393 renal = system: RXF 393 renal
# SF-268 CNS = system: SF-268 CNS
# SF-295 CNS = system: SF-295 CNS
# SF-539 CNS = system: SF-539 CNS
# UACC-257 melanoma = system: UACC-257 melanoma
# M14 melanoma = system: M14 melanoma
Compound,growth (DU-145 prostate),growth (K-562 leukemia),growth (MALME-3M melanoma),growth (MDA-MB-231 breast),growth (RXF 393 renal),growth (SF-268 CNS),growth (SF-295 CNS),growth (SF-539 CNS),growth (UACC-257 melanoma),growth (M14 melanoma)
Cc1ccc([P+](Cc2ccccc2)(c2ccccc2)c2ccccc2)cc1,32.3%,2.63% (active),-10.8% (active),17.8%,45.7%,28.4%,-6.8% (active),23%,-28.6% (active),3.22% (active)
CC(C)C(C)C(N)C(=O)O (stereo not given),105%,90.8%,95.9%,125%,108%,107%,117%,101%,108%,94.1%
COC(=O)c1cnc2c(c1)Oc1ccccc1-c1ccnn1-2,109%,90.7%,101%,94.8%,107%,98.7%,105%,97%,101%,98.8%
COc1ccc(C2C=C(c3ccc(OC)c(OC)c3)N=C3SC=CN32)c(Br)c1 (stereo not given),82.7%,8.77% (active),88.7%,78%,98.5%,90.4%,74.9%,87.1%,97.3%,55.9%
C=CCc1cc(Nc2c3ccc(Cl)cc3nc3ccc(OC)cc23)cc(CN(CC)CC)c1O,20.5%,3.36% (active),2.15% (active),0.676% (active),32.1%,23%,-2.05% (active),21.2%,4.74% (active),19.8%
COc1ccc(-c2cc(/C=C3\C(=O)Nc4cc(Cl)ccc43)[nH]n2)cc1,26.4%,13.3%,29.2%,54.5%,9.94% (active),36.5%,1.51% (active),4.51% (active),62.2%,35%
O=c1c2cccc3c(Nc4ccc(Br)cn4)ccc(c32)c2nc3ccccc3n12,99.4%,101%,96.3%,66.2%,99.8%,98.3%,87.1%,89.9%,102%,96.8%
CC1=CC2OC34COC3CC(OC(=O)C(F)(F)F)C4(C)C2(C)CC1 (stereo not given),108%,120%,109%,101%,93.9%,103%,100%,98.4%,103%,96%
C#CCn1c(-c2cccc(OCCCCl)c2)nc2c1c(=O)n(C)c(=O)n2C,65.5%,12.7%,84.4%,75.2%,104%,67.1%,87.3%,86%,104%,52.8%
C[n+]1c(/C=C/c2c[nH]c3ccccc23)ccc2ccccc21,60.9%,23.3%,68.6%,68.8%,84%,72.6%,47.5%,87%,76.8%,75.2%
CCCn1c(=O)c2c(nc(-c3cccc(OCCCCl)c3)n2C)n(CCC)c1=O,61.3%,92.6%,62.2%,36.2%,37%,59.9%,15.3%,63%,82.1%,68.6%
CCCCCCCCCCCCCC[n+]1ccccc1,-48.6% (active),0.808% (active),-50.8% (active),-62.6% (active),-69.6% (active),-37.3% (active),-89.8% (active),-30.7% (active),-70.8% (active),-33.5% (active)
Cc1ccc(C(=O)O)c(N)c1C,101%,92.1%,85.7%,118%,111%,95.9%,92.6%,103%,108%,96.4%
COc1cccc2c1O/C(=C\c1ncc([N+](=O)[O-])n1C)C2=O,-11.9% (active),0.449% (active),-53% (active),-19.6% (active),-66.2% (active),-31.3% (active),-10.4% (active),-53% (active),-50.5% (active),-61.8% (active)
CCCN(CCC)CCCNC(=O)c1cc2c(-c3ccc(OC)c(OC)c3)nn(C)c2s1,13%,6.33% (active),27.6%,21.8%,-2.45% (active),14.5%,35%,10.9%,7.46% (active),9.55% (active)
O=[N+]([O-])c1ccc(Br)o1,101%,106%,104%,107%,106%,95.9%,98.8%,98.6%,110%,104%
O=C(/C=C/c1ccc(Cl)cc1)c1ccc(Br)cc1,101%,97.5%,102%,102%,114%,102%,95.9%,94%,106%,100%
N#C/C(=C/c1cc([N+](=O)[O-])ccc1Cl)C(N)=O,92.7%,38.8%,99%,111%,99.2%,96.4%,98.1%,101%,97.8%,88.8%
CCCCCC(CCC)COC(=O)c1ccc(OC)cc1 (stereo not given),109%,105%,97.4%,109%,115%,106%,102%,96.9%,90.8%,101%
COc1cc(CSc2nc3ccc(Cl)cc3c(=O)n2-c2ccccc2)cc(OC)c1OC,92.9%,38.2%,76.5%,63%,68.9%,77.7%,84.2%,78.9%,89.7%,93.2%
C[N+]1(CC2CO2)CCCCCC1 (stereo not given),107%,119%,95.8%,116%,103%,104%,103%,95.8%,99.4%,106%
CCCCCCCCCCCC(=O)NCCCN(C)C,107%,59.4%,111%,79.1%,116%,96.2%,95.6%,86.6%,94.7%,98.1%
CC(C)c1ncc(CO)n1Cc1c(Cl)cccc1Cl,106%,92.3%,103%,115%,95.8%,96.5%,96.1%,98.7%,106%,109%
COc1ccc(-c2csc(NC(=O)CO[N+](=O)[O-])n2)cc1,106%,96.8%,102%,102%,125%,99.5%,101%,98.7%,63%,102%
O=NN(CC(=O)N/N=C/C=C\c1ccccc1)CC(=O)N/N=C/C=C/c1ccccc1,109%,96.9%,90.6%,89.2%,71.3%,88%,106%,92.3%,98.8%,97.5%
CCOC(=O)c1c(C(F)(F)F)n([O-])c2ccc(OC)cc2[n+]1=O,26.2%,2.01% (active),25.8%,19.8%,41.9%,31.1%,-36% (active),48.8%,-5.73% (active),26.9%
C=CCOc1ccc2c(c1)CC=C1[C@@H]2CC[C@]2(C)C(=O)/C(=N/O)C[C@@H]12,91.7%,8.09% (active),96.2%,90.2%,53.7%,76.3%,64.3%,46.1%,117%,79.4%
CN(C)c1ccc2c(c1)OC(N)=C(C#N)C2c1ccc2c(c1)CCCN2C (stereo not given),25.7%,16.5%,67.8%,38.6%,8.31% (active),49.4%,-14.4% (active),-2.99% (active),54.7%,2.75% (active)
